Shown are actives, neighbours in structure and some others; about 0.92% of the full set was active somewhere.
CIT2-GFP yeast: alters CIT2-GFP fluorescence in TOR pathway yeast screen; GFP response vs DMSO, % at 10 µM; S. cerevisiae CIT2-GFP strain, flow cytometry, 3 h; 100 means same as DMSO wells; actives 0.065% (n = 320,000);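 active = GFP response relative to DMSO above a set limit, near the screen mean plus 3 SD, cut at about 150% in these data; inconclusive = Fewer than 70 cells measured for a yeast strain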;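 also: ratio of well median GFP fluorescence to mean of DMSO wells on the plate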
AGP1-GFP MLPCN: yeast TOR pathway AGP1-GFP modulation; S. cerevisiae AGP1-GFP multiplex flow cytometry, 3 h; GFP as percent of DMSO wells; GFP response vs DMSO, % at 10 µM; actives 0.02% (n = 320,000);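 active = GFP response relative to DMSO above a set limit, near screen average plus 3 SD, cut at about 150% in these data; inconclusive = fewer than 70 cells counted for the yeast strain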;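 also: median GFP channel fluorescence of the gated AGP1 strain per well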
MEP2 TOR yeast: alters MEP2-GFP fluorescence in TOR pathway yeast screen; S. cerevisiae MEP2-GFP strain, flow cytometry GFP, 3 h; 100% = DMSO control level; GFP response vs DMSO, % at 10 µM; actives 0.51% (n = 330,000); AID 2016;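 active = GFP response versus DMSO above a set limit, roughly screen mean plus 3 SD, cut at about 180% in these data; inconclusive = fewer than 70 cells counted for a yeast strain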;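 also: median GFP fluorescence of the barcode-gated MEP2-GFP cells per well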
RPL19A TOR yeast: alters RPL19A-GFP fluorescence in TOR pathway yeast screen; S. cerevisiae RPL19A-GFP strain, flow cytometry, 3 h; stronger effect = lower value; percent response vs DMSO, % at 10 µM; actives 0.3% (n = 330,000);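 active = percent response vs DMSO below 50%; inconclusive = fewer than 70 events counted for the yeast strain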;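 also: median channel GFP fluorescence of the barcoded RPL19A-GFP strain; lower means less RPL19A-GFP as with rapamycin TOR inhibition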
LAP4-GFP MLPCN: modulators of TOR pathway LAP4-GFP in S. cerevisiae; S. cerevisiae LAP4-GFP multiplex, flow cytometry GFP, 3 h; median GFP as percent of DMSO wells; GFP response vs DMSO, % at 10 µM; actives 0.34% (n = 320,000); AID 2023;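 active = GFP response vs DMSO above a set limit, about the screen mean plus 3 SD, cut at about 150% in these data; inconclusive = under 70 cell events counted for the yeast strain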
LAP4-GFP pick2: reconfirmed LAP4-GFP TOR pathway modulator in yeast | GFP response vs DMSO, % at 10 µM | shares compounds with LAP4-GFP MLPCN | S. cerevisiae LAP4-GFP strain, flow cytometry GFP, 3 h | AID 2621 | actives 20% (n = 590);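 active = GFP signal as percent of the solvent control above about 150%, meaning raised reporter expression, limit read from the data; inconclusive = fewer than 70 cells counted in the well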
MEP2-GFP pick2: reconfirmed MEP2-GFP TOR pathway modulator in yeast; actives 10% (n = 590); GFP response vs DMSO, % at 10 µM; S. cerevisiae MEP2-GFP strain, flow cytometry GFP, 3 h; shares compounds with LAP4-GFP MLPCN; AID 2622;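 active = GFP signal above 150% of the solvent control wells, that is a rise of more than half; inconclusive = fewer than 70 yeast cells counted in the well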;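 also: median channel GFP fluorescence of all gated yeast cells per well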
RPL19A GFP CP2: second confirmation of modulators of TOR reporter RPL19A-GFP in yeast. GFP response vs DMSO, % at 10 µM. S. cerevisiae RPL19A-GFP strain, flow cytometry GFP, 3 h; stronger effect = lower value; 100% means same as DMSO wells. shares compounds with LAP4-GFP MLPCN. AID 2623. actives 3% (n = 590);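 active = under 65% GFP response relative to DMSO; inconclusive = yeast strain with under 70 measured events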;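 also: median GFP channel fluorescence per well over the all cells gate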
CIT2 GFP CP2: yeast CIT2-GFP TOR reporter modulation, second cherry pick. actives 8% (n = 590). shares compounds with LAP4-GFP MLPCN. GFP response vs DMSO, % at 10 µM. S. cerevisiae CIT2-GFP strain, flow cytometry GFP, 3 h; DMSO control wells read 100%;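 active = GFP response vs DMSO above about 150%, limit read from the data; inconclusive = fewer than 70 events counted for a yeast strain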;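 also: median green fluorescence per well over all gated yeast cells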
AGP1 GFP CP2: second confirmation of modulators of TOR reporter AGP1-GFP in yeast. AID 2643. shares compounds with LAP4-GFP MLPCN. percent response vs DMSO, % at 10 µM. 590 tested, under 10 active. S. cerevisiae AGP1-GFP strain, flow cytometry GFP, 3 h;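 active = over 150 percent of DMSO response; inconclusive = yeast strain measured with under 70 events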;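 also: median GFP channel fluorescence over all cells without mother daughter split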
s288c autofluor: counter-screen for compound autofluorescence in yeast s288c cells | shares compounds with LAP4-GFP MLPCN | S. cerevisiae s288c, 520 nm autofluorescence, flow cytometry, 3 h; stronger effect = higher value; zero means same as solvent-only cells | fluorescence change (kMESF span) at 33 µM | 610 tested, under 10 active;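 active = fluorescence span over the dose series, or activity score, above about 33, limit read from the data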
s288c autofl DR: yeast s288c autofluorescence artifact in dose response. shares compounds with LAP4-GFP MLPCN. S. cerevisiae s288c parental, compound autofluorescence, flow cytometry, 3 h. fluorescence change (span) at 33 µM. 110 tested, under 10 active. AID 488829;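 active = fluorescence change span, or the activity score built from it, above 25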
TORC1 bypass gr: compounds blocking wildtype yeast growth but not TORC1 bypass cells | AID 504456 | S. cerevisiae BY4741 spot growth rating, 48-72 h; stronger effect = lower value | growth rating (0-3) at 30 µM | shares compounds with LAP4-GFP MLPCN | 120 tested, under 10 active;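 active = growth rating at most 1 for wild type yeast while the TORC1 bypass strain still grows fully, rated 3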
Hits are given with their value; . = inactive; ? = inconclusive; / = no result shown.

SMILES	CIT2-GFP yeast	AGP1-GFP MLPCN	MEP2 TOR yeast	RPL19A TOR yeast	LAP4-GFP MLPCN	LAP4-GFP pick2	MEP2-GFP pick2	RPL19A GFP CP2	CIT2 GFP CP2	AGP1 GFP CP2	s288c autofluor	others
O=C1/C(=C/c2ccncc2)Cc2ccccc21	.	.	.	.	.	/	/	/	/	/	/
CCS(=O)(=O)N1CCC(C(=O)Nc2ccc3c(c2)CCC3)CC1	154.1	.	.	.	.	.	.	.	.	.	/
O=C(Nc1nc(-c2ccccn2)cs1)c1cc2ccccc2o1	.	.	.	.	155	/	/	/	/	/	.	s288c autofl DR=.;TORC1 bypass gr=.
COc1cc(C(=O)NCc2nnc(SCC(=O)Nc3nccs3)o2)cc(OC)c1OC	.	.	.	.	.	.	.	.	.	.	/
Cc1cc(C)nc(Nc2n[nH]c(COc3ccc4ccccc4c3)n2)n1	.	.	.	.	.	/	/	/	/	/	/
CCN(CC)c1ccc(C(NC(C)=O)NC(C)=O)cc1	.	.	.	/	.	/	/	/	/	/	/
N/C(Cc1ccc(Cl)cc1)=N\OC(=O)c1ccc2ccccc2c1	.	.	.	.	.	/	/	/	/	/	/
O=C1/C(=C/C=C/c2ccccc2)Oc2c1ccc(O)c2CN1CCN(CCO)CC1	.	.	.	.	.	/	/	/	/	/	/
O=[N+]([O-])c1cc(S(=O)(=O)C(F)(F)F)ccc1Sc1nc2ccccc2s1	.	.	.	.	159	/	/	/	/	/	.	s288c autofl DR=.;TORC1 bypass gr=.
O=C(NC(=S)NNC(=O)[C@H]1C[C@@H]1c1ccccc1)c1cccc(F)c1	.	.	.	.	153.1	/	/	/	/	/	.
CSc1ccc(NC(=O)C(C)N2CCN(C)CC2)cc1 (stereo unspecified)	.	.	.	.	.	/	/	/	/	/	/
CCCCC(CC)CN=C(N)NC(N)=NCCCCCCN=C(N)NC(N)=NCC(CC)CCCC (stereo unspecified)	.	.	.	.	160.3	.	.	.	.	.	/
CC(=O)c1ccc(N2CCN(C(=O)c3noc4c3CSc3ccccc3-4)CC2)cc1	.	.	.	.	.	/	/	/	/	/	/
COCOc1ccc(C2CC(=O)c3c(OCOC)cc(OCOC)cc3O2)cc1 (stereo unspecified)	.	.	.	.	.	/	/	/	/	/	/
COc1ccc(-c2n[nH]c(C)c2-c2ccc(Cl)cc2)c(O)c1	.	.	.	.	.	.	.	.	.	.	/
COc1ccc(CCNC(=O)C2CCCN(c3ncccn3)C2)cc1 (stereo unspecified)	.	.	.	.	.	/	/	/	/	/	/
CC1=NN(c2ccccc2)C(=O)C1C(c1ccccc1[N+](=O)[O-])C(C#N)C#N (stereo unspecified)	/	/	/	/	/	/	/	/	/	/	/	s288c autofl DR=.;TORC1 bypass gr=.
CCS(=O)(=O)Nc1cccc(-c2ccc3nnc(-c4cccnc4)n3n2)c1	.	.	.	.	171	.	.	.	.	.	/
Cc1ccc(N2C(=O)C(Cl)=C(Nc3c(C)n(C)n(-c4ccccc4)c3=O)C2=O)cc1	.	.	.	.	.	/	/	/	/	/	.
Cc1ccc(S(=O)(=O)/N=C(/Sc2ccccc2C(=O)O)c2ccccc2)cc1	.	.	.	.	.	.	.	.	.	.	/
Clc1cccc(Cl)c1CNc1ccc(N2CCCC2)cc1	.	.	.	.	.	/	/	/	/	/	/
O=c1oc(-c2ccccc2F)nc2c1cnn2-c1ccccc1	.	.	.	.	.	/	/	/	/	/	/
CN(C)CCN(C(=O)c1ccc2c(c1)OCCO2)c1nc2c(Cl)cccc2s1	.	.	.	.	.	/	/	/	/	/	/
Cc1nc2ncnn2c(C)c1CCC(=O)NCc1ccccc1	.	.	.	.	.	/	/	/	/	/	/
Cc1c(C(=O)Nc2nc(-c3ccccn3)cs2)oc2ccccc12	.	.	.	.	220	187	.	.	.	.	.	s288c autofl DR=.;TORC1 bypass gr=.
SMILES	CIT2-GFP yeast	AGP1-GFP MLPCN	MEP2 TOR yeast	RPL19A TOR yeast	LAP4-GFP MLPCN	LAP4-GFP pick2	MEP2-GFP pick2	RPL19A GFP CP2	CIT2 GFP CP2	AGP1 GFP CP2	s288c autofluor	others
Cc1ccc(/C=C2\SC(=S)N(CC3CCCO3)C2=O)o1 (stereo unspecified)	.	.	.	.	171	/	/	/	/	/	.
Cc1cccc(NC(=O)C(C)C(=O)c2ccccc2)c1 (stereo unspecified)	.	.	.	.	.	.	.	.	.	.	/
COc1ccc(C(=O)OCc2c(-c3ccccc3)ncc3ccccc23)cc1	.	.	.	.	151	.	.	.	.	.	/
O=C(NCC(=O)N1CCC(N2CCCCC2)CC1)C1CCCCC1	.	.	230.1	26.2	.	.	.	.	.	.	/
CC(=O)[C@]1(O)Cc2c(O)c3c(c(O)c2[C@@H](O[C@H]2C[C@H](N)[C@H](O)[C@H](C)O2)C1)C(=O)c1ccccc1C3=O	.	.	.	.	152.4	151.0	153.1	.	.	.	.
COc1ccc(C(=O)NC(=S)NNC(=O)c2cnccn2)cc1	.	.	.	.	241	/	/	/	/	/	.	s288c autofl DR=.;TORC1 bypass gr=.
N/C(=N\OC(=O)c1ccc(Cl)cc1Cl)c1ccccc1	.	.	.	.	256.6	/	/	/	/	/	.
COc1ccc(NC(=O)CN(c2ccc(OC)c(Cl)c2)S(=O)(=O)c2ccccc2)c(OC)c1	.	.	.	.	.	/	/	/	/	/	/
COc1ccc(N(C(=O)Cc2cccs2)C(C(=O)NC2CCCC2)c2ccncc2)cc1OC (stereo unspecified)	.	.	.	.	.	/	/	/	/	/	/
O=S1OC(c2ccccc2)c2cc(Cl)ccc21 (stereo unspecified)	.	.	.	.	157	.	.	.	.	.	/
O=C1c2cccc3c([N+](=O)[O-])ccc(c23)C(=O)N1CCc1ccccn1	.	.	.	.	152	/	/	/	/	/	.
Nc1nc2ccc(C(=O)NC3CCCCC3)cc2s1	.	.	.	.	.	/	/	/	/	/	/

Compound activity as filed in PubChem.
